High-throughput results: PubChem BioAssay, several laboratories
Most compounds without a hit are left out; they make up all but 2.8% or so of the library.
proKLK7 act – proKLK7 zymogen activators, primary screen, biochemical, fluorescence intensity; Kallikrein-7 (Homo sapiens), P49862; purified proKLK7, EDANS-DABCYL substrate fluorescence; 100% is mature enzyme control, 0% vehicle; activation, % at 7 µM; 370,000 tested, 0.9% active; AID 652039, 2013;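 active = activation above the mean of all tested compounds plus 3 SD, computed per campaign excluding outliers beyond control limits, cut at about 13% in these data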
Target sequence (P49862 whole entry, looked up): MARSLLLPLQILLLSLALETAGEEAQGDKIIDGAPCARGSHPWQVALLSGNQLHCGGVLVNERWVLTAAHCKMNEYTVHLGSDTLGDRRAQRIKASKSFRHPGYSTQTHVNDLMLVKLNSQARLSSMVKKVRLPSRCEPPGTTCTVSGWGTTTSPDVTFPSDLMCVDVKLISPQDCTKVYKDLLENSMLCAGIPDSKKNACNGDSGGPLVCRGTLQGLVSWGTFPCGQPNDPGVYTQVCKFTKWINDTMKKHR
NR1D1 modulator – modulators of Rev-erb alpha DNA binding, primary screen, biochemical, FITC-DNA, fluorescence polarization, uHTS; Nuclear receptor subfamily 1 group D member 1 (Homo sapiens), P20393; Rev-erbα–FITC-DNA binding, 90 min; activity, % at 10 µM; 370,000 tested, 0.79% active;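 active = activity above about 14%, limit read from the data; passing the limit was not always enough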;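 note: 0% = DMSO wells with 35 nM protein and 100% = DMSO wells with 750 nM protein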
PG9 binder – binders of HIV-1 gp120 antibody PG9, primary screen, biochemical, TR-FRET. HIV-1 gp120 / PG9 antibody interaction. inhibition, % at 6.7 µM. TR-FRET gp120-PG9 antibody binding. 360,000 tested, 0.43% active; in the data active = inhibition above about 8.5%
PP1 inh – PP1-alpha phosphatase inhibitors, primary screen, counter-screen for PP5 inhibitor project, biochemical, fluorescence, OMFP substrate, single point. Serine/threonine-protein phosphatase PP1-alpha catalytic subunit (Homo sapiens), P62136. purified PP1alpha. inhibition, % at 6.7 µM. 320,000 tested, 0.9% active. AID 2235, 2010;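 active = inhibition above the mean inhibition of all tested compounds plus 3 SD, computed separately for each screening campaign, cut at about 15% in these data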
PP5 primary – PP5 phosphatase inhibitors, primary screen, biochemical, fluorescence; Serine/threonine-protein phosphatase 5 (Homo sapiens), P53041; purified PP5c, OMFP substrate fluorescence; inhibition, % at 6.7 µM; 320,000 tested, 0.18% active;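 active = inhibition above the campaign's mean inhibition across all tested compounds plus 3 SD, cut at about 9.5% in these data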;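 note: 0% = DMSO only and 100% = 100 µM cantharidin control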
JMJD2C inh – inhibitors of GASC-1 histone demethylase, primary screen, biochemical, fluorescence, DELFIA europium | 330,000 tested, 0.069% active | GST-JMJD2C(1-420) H3K9me3 demethylation | inhibition, % at 2.35 µM | Lysine-specific demethylase 4C (Homo sapiens), Q9H3R0;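 active = more than half of a compound's replicate wells show inhibition beyond 50%, single wells judged on their own value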;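 note: signal counts dimethyl H3K9 product captured on neutravidin plate; 0% = median of DMSO wells and 100% = 0.3 times that DMSO median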
Target sequence (Q9H3R0 1-420 limits assumed): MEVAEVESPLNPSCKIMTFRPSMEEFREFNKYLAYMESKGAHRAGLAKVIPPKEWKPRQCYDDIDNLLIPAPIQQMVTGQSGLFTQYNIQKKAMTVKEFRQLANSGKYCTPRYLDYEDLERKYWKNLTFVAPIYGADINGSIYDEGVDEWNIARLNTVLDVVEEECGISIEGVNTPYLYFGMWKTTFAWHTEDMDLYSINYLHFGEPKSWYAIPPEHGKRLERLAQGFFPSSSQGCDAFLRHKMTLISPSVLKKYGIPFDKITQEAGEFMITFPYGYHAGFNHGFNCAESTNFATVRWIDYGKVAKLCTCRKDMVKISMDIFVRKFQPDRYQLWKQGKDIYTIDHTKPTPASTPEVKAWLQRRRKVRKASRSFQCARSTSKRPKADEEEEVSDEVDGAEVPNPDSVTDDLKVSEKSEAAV
PP1 confirm – PP1 phosphatase inhibitors, confirmation, biochemical, fluorescence, OMFP substrate, triplicate | shares compounds with PP1 inh | purified PP1alpha | inhibition, % at 6.7 µM | 1,900 tested, 52% active;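 active = mean PP1 inhibition above a set limit taken from the earlier primary screen, cut at about 15% in these data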
PP5 inh counter – PP5 phosphatase inhibition by PP1 hits, confirmation, counter-screen for PP1 inhibitor project, biochemical, fluorescence, triplicate; shares compounds with PP1 inh; purified PP5c, OMFP fluorescence; inhibition, % at 6.7 µM; 1,900 tested, 4% active; AID 2360, 2010;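 active = mean PP5 inhibition over triplicate wells above about 9.5% taken from the earlier PP1 screen, limit read from the data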
* hit, by the source's call; x = not tested or not shown.

SMILES	proKLK7 act	NR1D1 modulator	PG9 binder	PP1 inh	PP5 primary	JMJD2C inh	PP1 confirm	PP5 inh counter
O=C(Nc1nc(-c2ccccc2)cs1)c1ccccc1NS(=O)(=O)c1ccc(F)cc1	-1.1	-2.9	-4.1	21.0*	9.2	11.6	21.4*	12.7*
COCCN1C(=O)Cc2c1nc(N)c1c(N)nc(N3CCN(c4ccc(F)cc4)CC3)c(C#N)c21	-1.1	-1.6	-1.6	19.0*	0.6	2.4	7.7	7.4
COCC(=O)OCC(=O)N1N=C(c2ccc(Cl)cc2)CC1c1ccco1 (stereo not drawn)	-0.4	-0.1	-2.1	-1.6	1.1	0.2	x	x
Cc1ccccc1-n1c(SCC(=O)N/N=C/c2c(C)nn(-c3ccccc3)c2C)nc2ccccc2c1=O	-0.4	2.5	-1.1	18.5*	3.2	7.5	9.3	2.7
CCCCCCCCN1C(=O)[C@@H](CC(=O)N2CCCCC2)C[C@@]2(C(=O)OC)C1=C[C@H](C1CCCC1)O[C@@H]2C	0.1	-3.9	-0.5	x	x	x	x	x
CCCCCCCC/C=C\CCCCCCCC(=O)NCCc1ccc(O)c(O)c1	-0.3	5.6	-1.8	16.4*	14.6*	23.3	8.1	2.4
Cc1ccc(C(NC(=O)C(C)C)c2cc([N+](=O)[O-])c3cccnc3c2O)cc1 (stereo not drawn)	-0.4	1.4	-0.1	26.3*	5.2	3.6	20.2*	-1.1
CCN(CC)C(=O)COc1c(-c2ccco2)oc2ccccc2c1=O	3.6	-5.8	-1.9	2.7	7.7	6.5	x	x
COc1cccc(CNC(=O)COC(=O)c2c(NC(C)=O)sc(C)c2C)c1	0.1	-6.2	0.6	x	x	-0.4	x	x
COc1ccc(NC(=O)c2c(C)cc(=O)oc2C)c(OC)c1	-0.3	6.4	0.3	35.5*	-1.3	4.1	-6.9	-5.3
N#Cc1cccc(-c2ccccc2C(=O)NC2CCCCN(Cc3ccc(Cl)cc3)C2=O)c1 (stereo not drawn)	0.0	4.1	x	x	x	x	x	x
Nc1nc2ccc(Cl)cc2cc1C(=O)NCCc1ccc(Cl)cc1Cl	-0.5	0.9	-0.8	x	x	x	x	x
COC(=O)[C@]12C[C@H](CC(=O)N3CCC(c4ccccc4)CC3)C(=O)N(CCC3=CCCCC3)C1=C[C@H](C1CCCC1)O[C@@H]2C	-0.4	1.6	x	x	x	x	x	x
COC(=O)c1cc(OC)c(OC)cc1N=CC1=C(O)CC(C)(C)CC1=O	-0.5	0.8	0.0	-1.1	0.8	-2.8	x	x
C=C[C@H]1CN2CC[C@@H]1C[C@@H]2[C@H](O)c1ccnc2ccc(OC)cc12	x	2.9	x	x	x	x	x	x
Cc1cccc(OCc2nnc(SCC(=O)N3c4ccccc4CCc4ccccc43)o2)c1	0.2	5.2	-0.9	19.0*	2.4	6.4	4.3	-0.8
Cc1noc(C)c1NC(=O)Nc1ccc2c(c1)C(=O)N([C@@H](C)CO)C[C@@H](C)[C@H](CN(C)S(=O)(=O)c1ccc(F)cc1)OCCCC[C@H](C)O2	x	-4.2	x	x	x	x	x	x
Cc1cccc(C(=O)Nc2c(-c3ccccc3)nc3ncccn23)c1	9.0	2.4	x	x	x	x	x	x
Cc1cccc(N2CC(C(=O)Nc3nnc(SCC(=O)Nc4cc(C)on4)s3)CC2=O)c1 (stereo not drawn)	-0.7	-4.2	-1.9	27.3*	-1.1	-2.8	26.5*	-3.1
Cc1ccccc1C(=O)N[C@H](C(=O)N1CCC[C@H]1C(=O)NC1CCCC1)C1CCCCC1	0.8	-3.2	-1.1	x	x	x	x	x
Cc1nn(CC(=O)Nc2ccc(C(=O)N3CCCC3)cc2)c(=O)c2ccccc12	0.2	6.4	-1.8	3.6	1.3	13.3	x	x
O=C(N/N=C/c1cc([N+](=O)[O-])ccc1O)NC12CC3CC(CC(C3)C1)C2	0.0	7.8	-0.6	19.7*	5.1	5.8	17.1*	0.2
C[C@@H]1COc2cc(N3CCOCC3)ccc2S(=O)(=O)N1	-0.3	-2.2	1.6	x	x	x	x	x
Cc1cc(N/N=C/c2ccc(F)cc2)nc(-n2nc(C)cc2C)n1	-0.6	3.1	-0.7	27.2*	2.8	-1.6	35.8*	-1.0
CCCCOCCCNC(=O)C[C@H]1C[C@@]2(C(=O)OC)C(=C[C@H](C(C)C)O[C@@H]2C2CC2)N(Cc2cccc3ccccc23)C1=O	0.9	-5.8	x	x	x	x	x	x
SMILES	proKLK7 act	NR1D1 modulator	PG9 binder	PP1 inh	PP5 primary	JMJD2C inh	PP1 confirm	PP5 inh counter
CCN(CC)C(=O)CSc1nnc(-c2ccc(C(C)(C)C)cc2)n1Cc1ccco1	0.0	-4.8	x	x	x	x	x	x
Cc1cc(-c2ccc3c(c2)COc2c4ccccc4nn2-3)on1	-2.2	-4.8	1.7	25.3*	-0.1	7.0	26.2*	-5.3
CC(C)(C)NC(=O)C(c1cc2ccccc2o1)n1c(=O)c(-c2ccco2)nc2ccccc21 (stereo not drawn)	-2.7	-2.3	-1.1	x	x	x	x	x
COc1ccc(/C=C/c2nnc(NC(=O)CSc3ccc(C)cc3)s2)cc1	-0.6	-2.9	-1.8	-4.4	1.9	16.4	x	x
O=C(c1cc(-c2ccc(Br)cc2)nc2ccccc12)N1CCC1	-0.4	6.8	-0.1	19.8*	-0.1	0.8	-22.9	-3.6
CCn1c(SCc2ccc(C(C)(C)C)cc2)nnc1-c1ccc(C(C)(C)C)cc1	0.5	-1.6	x	x	x	x	x	x
Cc1ccc(C)c(Cn2nnc3c(=O)[nH]c(C4CCN(S(=O)(=O)c5ccc(S(=O)(=O)NC6CC6)cc5)CC4)nc32)c1	0.4	-0.2	-0.2	18.1*	5.2	-0.9	15.3*	5.3
Cc1cccc2c(C(=O)Nn3cnnc3)cc(-c3ccccc3Cl)nc12	0.4	-3.0	-2.0	-1.1	2.5	10.2	x	x
CC(=O)c1ccc(NC(=S)NC(=O)/C=C/c2ccco2)cc1	-0.5	-1.7	-0.4	23.0*	2.3	5.1	28.8*	-6.2
Cc1ccc(NC2c3ncccc3C(=O)N2c2ccccc2C)cc1C (stereo not drawn)	0.8	-4.2	-1.2	30.4*	8.2	0.6	25.7*	1.4
COc1cc([N+](=O)[O-])cc(/C=N/NC(=O)C(C)Nc2ccccc2C)c1O (stereo not drawn)	-0.6	2.9	-4.1	22.2*	2.8	6.8	14.7	-5.5
CC(C)NC(=O)C1CCN(c2cncnc2)CC1	-0.1	-6.0	x	x	x	x	x	x
Cc1cc(C2=NNC(=NC3CCCCC3)SC2)c(C)n1-c1c(C)n(C)n(-c2ccccc2)c1=O	-0.4	-0.6	-0.5	18.6*	1.7	5.5	-0.4	-2.8
Cc1ccc(C)c(S(=O)(=O)N2CCN(Cc3ccc(O)c4ncccc34)CC2)c1	-1.0	7.5	-1.6	31.4*	6.3	-8.7	29.9*	-6.8
